# Laboratory results published in PubChem BioAssay AID651871 (Sanford-Burnham Center for Chemical Genomics, 2012).
# Several values for one entry are separate records, joined by “and”; a condition that tells them apart may be missing. Equal entries are not always repeated.
# System: H9c2
# Experiment: cardiomyocyte survival under oxidative or metabolic stress – cell-based, panel, H9c2 and HL-1, ATP luminescence, set 2, SAR follow-up (AID 651871);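 note: cells exposed to stressor for 2 h before ATP readout; reference of the scale not given here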
# Details: H9c2/HL-1 cardiomyocytes, 2-deoxyglucose stress, with 2-deoxyglucose; run 8, at 79 µM (top of the series)
row,Compound,activity (protection/inhibition)
1,CCOC(=O)c1cccc(NC(=O)CNC(=O)c2cc(-c3cc(OC)c(OC)c(OC)c3)nc3ccccc23)c1,92.9%
2,COc1ccc2nc(-c3cc(OC)c(OC)c(OC)c3)cc(C(=O)NCC(=O)Nc3ccc(C(C)=O)cc3)c2c1,83.5%
3,COc1ccc2c(c1OC)C(=O)N1c3ccccc3C(=O)N(Cc3cccc(Cl)c3Cl)C21 (stereo not drawn),89.8% and 74.3% and -3.43%
